Screening data as filed in PubChem BioAssay.
HT1080 IDH1KD tx = toxicity to HT-1080 IDH1 knockdown cells (counter line); hit rate 2% among 360,000; Potency, µM (series often up to 46.1 µM), usual class: cytotoxic; HT-1080 IDH1 knockdown viability, ATP luminescence, 48 h
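Viability of IDH1-knockdown HT-1080 fibrosarcoma cells was assessed by CellTiter-Glo after 48 h at 37 °C with titrated compound; concentration-effect curves were classified by fit quality and response size.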
IL-1B inflam inh = inhibitors of inflammasome signaling (IL-1 beta secretion). activity change, % at 57.5 µM. hit rate 4.7% among 360,000. THP-1 LPS/ATP IL-1B secretion, AlphaLISA, 16 h; active compounds read low; in the data active = activity change below about -50%; inconclusive = mostly about -30% to -49%
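Secreted IL-1B measured by AlphaLISA bead assay after 16 h compound exposure of THP-1 cells; compounds (final up to 57.5 uM) added 1 h before LPS (250 ng/mL) and ATP (1.25 mM) stimulation; lower signal means less secretion.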
DT40 TDP1 no CPT = qHTS for Inhibitors of human tyrosyl-DNA phosphodiesterase 1 (TDP1): qHTS in cells in absence of CPT; hit rate 15% among 420,000; AID 686978, 2013; Potency, µM (highest dose often 46.2 µM), usual class: inhibitors; DT40 Tdp1-/- hTDP1 cells, no CPT, ATP luminescence, 48 h; note: nearly all actives have a fitted effect of over 55% in size
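Stably hTDP1-transfected Tdp1-null chicken DT40 cells were treated with library compounds minus camptothecin and grown for at least 48 hr at 37 °C, after which cellular ATP was quantified by luminescence.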
TDP1 cell CPT = growth inhibition of DT40 Tdp1-/-;hTDP1 cells with camptothecin (screen for TDP1 inhibitors); chicken DT40 Tdp1-/-;hTDP1 cells + 20 nM CPT, ATP luminescence, 48 h; AID 686979; hit rate 12% among 420,000; Potency, µM (titrated, usually from 46.2 µM), actives largely listed as inhibitors; note: nearly all actives have a fitted effect of over 55% in size
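Chicken DT40 Tdp1-/- cells stably complemented with human TDP1 were seeded at 400 cells/well in medium containing 20 nM camptothecin, exposed to pin-transferred compounds, and grown at 37 °C for at least 48 hr. Viability was read as ATP luminescence.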
HT1080NT lethal = kills 2HG-producing HT-1080-NT fibrosarcoma cells | HT-1080-NT fibrosarcoma viability, CellTiter-Glo ATP luminescence, 48 h | Potency, µM (series often up to 46.1 µM), actives largely listed as cytotoxic | hit rate 1.6% among 360,000 | AID 686970;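 note: NT is the 2HG producing partner of a matched IDH1 knockdown line; nearly all actives have a fitted effect of over 55% in size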
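Read-out is CellTiter-Glo luminescence after 10 minutes at room temperature, following 48 hours' compound treatment of HT-1080-NT cells (750 cells/well, RPMI, 5% FBS, 37 degrees C).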
Each line names hits and unclear results; the compound was inactive in the other large screens. This is a sample that favours compounds with a hit; in the whole collection about 19% have one here. Unless noted, calls come from the whole dose curve; as a rule, active = well fitted curve in the direction sought with a large enough effect; inconclusive = small, poorly fitted or top-dose-only effect, or another doubt; inactive = no such curve, though single readings can be large; an effect the other way counts as inactive or inconclusive.

Cc1ccccc1OCc1nnc(SC(C)C(=O)O)n1-c1ccccc1 (stereo unspecified)	none
O=c1c(-c2cccc(F)c2)nc2cncnc2n1Cc1ccc(F)cc1	none (no result: HT1080 IDH1KD tx, IL-1B inflam inh, HT1080NT lethal)
CCOC(=O)c1[nH]c(C)c(CCC(=O)Nc2cc(C)ccc2OC)c1C	DT40 TDP1 no CPT inconclusive (no result: HT1080 IDH1KD tx, IL-1B inflam inh, HT1080NT lethal)
Cc1nc(Nc2ccc(Cl)cc2)c(C#N)c(=O)[nH]1	none
COc1ccc2[nH]cc(/C=C/C(=O)c3ccccc3)c2c1	HT1080 IDH1KD tx 18µM, IL-1B inflam inh -104, DT40 TDP1 no CPT inconclusive, TDP1 cell CPT inconclusive, HT1080NT lethal 18µM
C=CCSc1nnc(N2C(=O)C(O)=C(C(=O)c3ccco3)C2c2ccccc2F)s1 (stereo unspecified)	HT1080 IDH1KD tx inconclusive
NC(=O)CC(NC(=O)c1ccccc1)c1ccc(N2CCC(Cc3ccccc3)CC2)c([N+](=O)[O-])c1 (stereo unspecified)	HT1080 IDH1KD tx inconclusive, DT40 TDP1 no CPT 5.2µM, TDP1 cell CPT 7.3µM
O=C(NCC(c1cccnc1)N1CCN(Cc2ccccc2)CC1)C(=O)Nc1ccc(F)cc1 (stereo unspecified)	DT40 TDP1 no CPT 23µM, TDP1 cell CPT 18µM (no result: HT1080 IDH1KD tx, IL-1B inflam inh, HT1080NT lethal)
CC1C(=O)N(Cc2cn(CCC3OCCO3)nn2)CCS(=O)(=O)N1Cc1ccc(-c2ccc(F)cc2)cc1 (stereo unspecified)	DT40 TDP1 no CPT inconclusive, TDP1 cell CPT inconclusive
CCCOc1ccc(N/C=C/C(=O)c2cc(OC)c(OC)c(OC)c2)cc1	DT40 TDP1 no CPT 23µM, TDP1 cell CPT inconclusive
O=S(=O)(c1ccccc1)N1CCC2(CCN(Cc3nccs3)CC2)CC1	none (no result: HT1080 IDH1KD tx, IL-1B inflam inh, HT1080NT lethal)
Cc1ccc(S(=O)(=O)N2CCCCC2)cc1NC(=O)COc1ccccc1F	none
Cc1ccc(CSc2nc(=O)c3c(n2C)NC(=O)CC3c2ccc(OC(C)C)cc2)cc1 (stereo unspecified)	TDP1 cell CPT inconclusive (no result: HT1080 IDH1KD tx, IL-1B inflam inh, HT1080NT lethal)
CC(Cl)C(=O)NN=C(c1ccccc1)c1ccccc1 (stereo unspecified)	TDP1 cell CPT inconclusive, HT1080NT lethal inconclusive
CCCc1nc2oc3c(NCC4CCCO4)ncnc3c2c2c1COC(C)(C)C2 (stereo unspecified)	DT40 TDP1 no CPT inconclusive, TDP1 cell CPT 29µM
c1ccc2c(-c3csc(-c4ccncc4)n3)c[nH]c2c1	HT1080 IDH1KD tx inconclusive, DT40 TDP1 no CPT 15µM, TDP1 cell CPT 18µM, HT1080NT lethal inconclusive
Cc1cc(C)cc(N(CC(=O)O)S(=O)(=O)c2c(C)noc2C)c1	none
Cc1ccc(CN2CCc3nnc(C(NC(=O)c4ccoc4)C(C)C)n3CC2)cc1C (stereo unspecified)	none (no result: HT1080 IDH1KD tx, IL-1B inflam inh, HT1080NT lethal)
CCOC(=O)Cc1csc(SCC(=O)c2c(N)n(CC(C)C)c(=O)n(C)c2=O)n1	DT40 TDP1 no CPT 10µM, TDP1 cell CPT 9.2µM
Cc1ccc(-n2c(=O)c3c(c4cc(C)ccc4n3C)n(CC(=O)NCC3CCCO3)c2=O)cc1 (stereo unspecified)	DT40 TDP1 no CPT inconclusive, TDP1 cell CPT inconclusive
Cc1c(CC(=O)NCCc2ccccc2)c(=O)oc2c(C)c3occ(C(C)(C)C)c3cc12	DT40 TDP1 no CPT 18.4µM, TDP1 cell CPT 16.4µM (no result: HT1080 IDH1KD tx, IL-1B inflam inh, HT1080NT lethal)
O=C(CSc1nnc(-c2ccccc2)o1)c1ccc2c(c1)OCCO2	DT40 TDP1 no CPT inconclusive, TDP1 cell CPT 16µM
Cc1ccc(NC(=O)COc2ccc(CCO)cc2-n2nc3ccccc3n2)cc1C	HT1080 IDH1KD tx inconclusive, DT40 TDP1 no CPT 12µM, TDP1 cell CPT inconclusive, HT1080NT lethal inconclusive
CCOc1cc(CNCCc2ccc(S(N)(=O)=O)cc2)ccc1OCc1ccccc1	HT1080 IDH1KD tx inconclusive, IL-1B inflam inh -54, DT40 TDP1 no CPT 12µM, TDP1 cell CPT 12µM, HT1080NT lethal inconclusive
CC(C)CNC(=O)C(=O)NN=C1CCCCCC1	none
CC1CN(S(=O)(=O)c2cccc(C(=O)N(C)C3CCCCC3)c2)CC(C)O1 (stereo unspecified)	DT40 TDP1 no CPT 10µM, TDP1 cell CPT 18µM
COc1cc(C(=O)OCC(=O)N2CCCC2=O)cc(OC)c1C	none
CCCNC(=O)C12CCC(C)(c3nc4cc(C)c(C)cc4nc31)C2(C)C (stereo unspecified)	DT40 TDP1 no CPT 23.1µM, TDP1 cell CPT 18.4µM
Cc1cnc(CNc2ncncc2-c2ccccc2C#N)cn1	none (no result: HT1080 IDH1KD tx, IL-1B inflam inh, HT1080NT lethal)
N#CC(C#N)=c1ccc2c(c1)N1C3=C(CCCC3)CC3CCCCC31N=2 (stereo unspecified)	IL-1B inflam inh -116.7, DT40 TDP1 no CPT inconclusive, TDP1 cell CPT inconclusive
CCCCCN(C(=O)CCC(=O)OCc1ccccc1Cl)c1c(N)n(CCCC)c(=O)[nH]c1=O	TDP1 cell CPT inconclusive
O=C(Nc1ccc(Cl)c(S(=O)(=O)N2CCOCC2)c1)c1ccc(Cl)nc1	DT40 TDP1 no CPT 18µM, TDP1 cell CPT inconclusive
COc1ccc(Cl)cc1NC(=O)c1c(NCc2sccc2C)sc2c1CCCC2	DT40 TDP1 no CPT 20.6µM, TDP1 cell CPT inconclusive (no result: HT1080 IDH1KD tx, IL-1B inflam inh, HT1080NT lethal)
Cc1ccc(C(=O)CC(c2cccs2)S(=O)(=O)c2ccc(C)cc2)cc1 (stereo unspecified)	HT1080 IDH1KD tx inconclusive, DT40 TDP1 no CPT 15µM, TDP1 cell CPT inconclusive
Cc1nc(C)c(CC(=O)N2CCOc3ccc(CN4CCOCC4)cc3C2)s1	DT40 TDP1 no CPT inconclusive (no result: HT1080 IDH1KD tx, IL-1B inflam inh, HT1080NT lethal)
CCCCOc1ccc(/C=C/C(=O)OCC(=O)N2CC(=O)Nc3ccccc32)cc1OCC	HT1080 IDH1KD tx inconclusive, DT40 TDP1 no CPT inconclusive, TDP1 cell CPT inconclusive
O=c1c(-c2ccc(F)cc2)nc2cnc(N3CCNCC3)nc2n1-c1ccccc1	DT40 TDP1 no CPT inconclusive, TDP1 cell CPT 15µM (no result: HT1080 IDH1KD tx, IL-1B inflam inh, HT1080NT lethal)
CCCOc1c(Br)cc(C(N)=O)cc1OCC	DT40 TDP1 no CPT inconclusive, TDP1 cell CPT 23µM
COc1ccccc1/C=C(/C(=O)OCC(=O)Nc1ccccc1C(C)C)c1ccccc1	DT40 TDP1 no CPT 21µM, TDP1 cell CPT inconclusive
CC(C)c1cc(C(=O)N2CCCC(N3CCN(c4ccc(F)cc4)CC3)C2)no1 (stereo unspecified)	DT40 TDP1 no CPT inconclusive, TDP1 cell CPT inconclusive
Cc1ccccc1C(=O)NNC(=O)c1cccn1C	none
CCn1c(-c2ccccc2F)nc2cc(NC(C)=O)cc(C(=O)NC(c3ccccn3)C(F)(F)F)c21 (stereo unspecified)	DT40 TDP1 no CPT inconclusive (no result: HT1080 IDH1KD tx, IL-1B inflam inh, HT1080NT lethal)
